Laboratory results: the supplement of paper PMC9794691
± gives the standard deviation of the averaged measurements.

Experiments:
Experiment in all cases: area under confluence curve of osimertinib + compound combination regimen (DTP regrowth); compare to osimertinib-only DTP control AUC of the same experiment (AUC (confluence x time, arbitrary))
[1] = test system: PC9
In short: (§1)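 Two schedules were compared in EGFR-mutant NSCLC lines. In one, the EGFR inhibitor and a fixed-dose test compound were given together up to the persister stage (10–21 days), followed by drug-free medium. In the other, the inhibitor alone came first and the test compound second. Prism calculated the area under the IncuCyte confluence–time curve, taking the median of triplicates where these were available.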

[2] = test system: H1975
In short: as §1

[3] = test system: HCC2279
In short: as §1

[4] = test system: HCC2935
In short: as §1

[5] = test system: HCC4006
In short: as §1

[6] = test system: HCC827
In short: as §1

[7] = test system: II-18
In short: as §1

Structure (SMILES): Cc1nc(Nc2n[nH]c3c2CN(C(=O)N[C@H](CN(C)C)c2ccccc2)C3(C)C)c2sccc2n1 + C=CC(=O)Nc1cc(Nc2nccc(-c3cn(C)c4ccccc34)n2)c(OC)cc1N(C)CCN(C)C [osimertinib]
- area under confluence curve ([1]; test compound dose 100 nM, dosing schedule: sequential, osimertinib-only DTP control AUC in same experiment: 14258, DMSO control AUC in same experiment: 20347): 3500
- area under confluence curve ([1]; test compound dose 100 nM, dosing schedule: upfront, osimertinib-only DTP control AUC in same experiment: 21499, DMSO control AUC in same experiment: 20347): 12300

Structure (SMILES): CS(=O)(=O)N1CCN(Cc2cc3nc(-c4cccc5[nH]ncc45)nc(N4CCOCC4)c3s2)CC1 + C=CC(=O)Nc1cc(Nc2nccc(-c3cn(C)c4ccccc34)n2)c(OC)cc1N(C)CCN(C)C [osimertinib]
- area under confluence curve ([1]; test compound dose 1000 nM, dosing schedule: sequential, osimertinib-only DTP control AUC in same experiment: 1963, DMSO control AUC in same experiment: 30580): 1580 ± 160
- area under confluence curve ([1]; test compound dose 1000 nM, dosing schedule: upfront, osimertinib-only DTP control AUC in same experiment: 8618, DMSO control AUC in same experiment: 30580): 4540 ± 320

Structure (SMILES): Cc1cccc(-c2[nH]c(C(C)(C)C)nc2-c2ccc3nccnc3c2)n1 + C=CC(=O)Nc1cc(Nc2nccc(-c3cn(C)c4ccccc34)n2)c(OC)cc1N(C)CCN(C)C [osimertinib]
- area under confluence curve ([1]; test compound dose 1000 nM, dosing schedule: sequential, osimertinib-only DTP control AUC in same experiment: 13130, DMSO control AUC in same experiment: 20567): 13600
- area under confluence curve ([1]; test compound dose 1000 nM, dosing schedule: sequential, osimertinib-only DTP control AUC in same experiment: 15001, DMSO control AUC in same experiment: 22064): 14500
- area under confluence curve ([1]; test compound dose 1000 nM, dosing schedule: upfront, osimertinib-only DTP control AUC in same experiment: 18577, DMSO control AUC in same experiment: 20567): 20300
- area under confluence curve ([1]; test compound dose 1000 nM, dosing schedule: upfront, osimertinib-only DTP control AUC in same experiment: 24924, DMSO control AUC in same experiment: 22064): 25300

Structure (SMILES): CNC(=O)c1cccc(-c2ccc3c(N4CCOC[C@@H]4C)nc(N4CCOC[C@@H]4C)nc3n2)c1 + C=CC(=O)Nc1cc(Nc2nccc(-c3cn(C)c4ccccc34)n2)c(OC)cc1N(C)CCN(C)C [osimertinib]
- area under confluence curve ([1]; test compound dose 100 nM, dosing schedule: sequential, osimertinib-only DTP control AUC in same experiment: 13052, DMSO control AUC in same experiment: 28334): 6580
- area under confluence curve ([1]; test compound dose 100 nM, dosing schedule: upfront, osimertinib-only DTP control AUC in same experiment: 17920, DMSO control AUC in same experiment: 28334): 14800

Structure (SMILES): CCn1nc(C2CCN(C(=O)CCO)CC2)nc1-c1cnc(N)c(-c2nnc(C(C)(C)C)o2)n1 + C=CC(=O)Nc1cc(Nc2nccc(-c3cn(C)c4ccccc34)n2)c(OC)cc1N(C)CCN(C)C [osimertinib]
- area under confluence curve ([2]; test compound dose 1000 nM, dosing schedule: sequential, osimertinib-only DTP control AUC in same experiment: 15943, DMSO control AUC in same experiment: 20657): 6780
- area under confluence curve ([2]; test compound dose 1000 nM, dosing schedule: upfront, osimertinib-only DTP control AUC in same experiment: 27804, DMSO control AUC in same experiment: 20657): 13600
- area under confluence curve ([3]; test compound dose 1000 nM, dosing schedule: sequential, osimertinib-only DTP control AUC in same experiment: 11520, DMSO control AUC in same experiment: 9426): 11600
- area under confluence curve ([3]; test compound dose 1000 nM, dosing schedule: upfront, osimertinib-only DTP control AUC in same experiment: 21942, DMSO control AUC in same experiment: 9426): 16800
- area under confluence curve ([4]; test compound dose 1000 nM, dosing schedule: sequential, osimertinib-only DTP control AUC in same experiment: 6271, DMSO control AUC in same experiment: 13875): 6130
- area under confluence curve ([4]; test compound dose 1000 nM, dosing schedule: upfront, osimertinib-only DTP control AUC in same experiment: 10360, DMSO control AUC in same experiment: 13875): 4470
- area under confluence curve ([5]; test compound dose 1000 nM, dosing schedule: sequential, osimertinib-only DTP control AUC in same experiment: 19238, DMSO control AUC in same experiment: 16638): 16700
- area under confluence curve ([5]; test compound dose 1000 nM, dosing schedule: upfront, osimertinib-only DTP control AUC in same experiment: 21234, DMSO control AUC in same experiment: 16638): 5320
- area under confluence curve ([6]; test compound dose 1000 nM, dosing schedule: sequential, osimertinib-only DTP control AUC in same experiment: 8266, DMSO control AUC in same experiment: 27404): 7050
- area under confluence curve ([6]; test compound dose 1000 nM, dosing schedule: upfront, osimertinib-only DTP control AUC in same experiment: 13929, DMSO control AUC in same experiment: 27404): 11000
- area under confluence curve ([7]; test compound dose 1000 nM, dosing schedule: sequential, osimertinib-only DTP control AUC in same experiment: 21014, DMSO control AUC in same experiment: 18482): 11100
- area under confluence curve ([7]; test compound dose 1000 nM, dosing schedule: upfront, osimertinib-only DTP control AUC in same experiment: 27084, DMSO control AUC in same experiment: 18482): 4500
- area under confluence curve ([1]; test compound dose 1000 nM, dosing schedule: sequential, osimertinib-only DTP control AUC in same experiment: 12535, DMSO control AUC in same experiment: 43316): 3140
- area under confluence curve ([1]; test compound dose 1000 nM, dosing schedule: sequential, osimertinib-only DTP control AUC in same experiment: 15163, DMSO control AUC in same experiment: 28684): 9440
- area under confluence curve ([1]; test compound dose 1000 nM, dosing schedule: upfront, osimertinib-only DTP control AUC in same experiment: 15354, DMSO control AUC in same experiment: 43316): 5490
- area under confluence curve ([1]; test compound dose 1000 nM, dosing schedule: upfront, osimertinib-only DTP control AUC in same experiment: 21337, DMSO control AUC in same experiment: 28684): 15400

Structure (SMILES): Cc1nc(-c2nc(-c3ccc(OC(F)(F)F)cc3)no2)nn1Cc1cccc(N2CCC(S(C)(=O)=O)CC2)c1 + C=CC(=O)Nc1cc(Nc2nccc(-c3cn(C)c4ccccc34)n2)c(OC)cc1N(C)CCN(C)C [osimertinib]
- area under confluence curve ([1]; test compound dose 10 nM, dosing schedule: sequential, osimertinib-only DTP control AUC in same experiment: 11178, DMSO control AUC in same experiment: 18385): 9950
- area under confluence curve ([1]; test compound dose 10 nM, dosing schedule: sequential, osimertinib-only DTP control AUC in same experiment: 12231, DMSO control AUC in same experiment: 19076): 3870
- area under confluence curve ([1]; test compound dose 10 nM, dosing schedule: upfront, osimertinib-only DTP control AUC in same experiment: 16535, DMSO control AUC in same experiment: 19076): 12500
- area under confluence curve ([1]; test compound dose 10 nM, dosing schedule: upfront, osimertinib-only DTP control AUC in same experiment: 16887, DMSO control AUC in same experiment: 18385): 15300

Structure (SMILES): C[C@@]1(C(=O)Nc2ccc(F)nc2)CCCN1c1nc(Nc2cc(C3CC3)n[nH]2)c2cccn2n1 + C=CC(=O)Nc1cc(Nc2nccc(-c3cn(C)c4ccccc34)n2)c(OC)cc1N(C)CCN(C)C [osimertinib]
- area under confluence curve ([2]; test compound dose 100 nM, dosing schedule: sequential, osimertinib-only DTP control AUC in same experiment: 22617, DMSO control AUC in same experiment: 16540): 13500
- area under confluence curve ([2]; test compound dose 100 nM, dosing schedule: upfront, osimertinib-only DTP control AUC in same experiment: 28291, DMSO control AUC in same experiment: 16540): 12500
- area under confluence curve ([3]; test compound dose 100 nM, dosing schedule: sequential, osimertinib-only DTP control AUC in same experiment: 26096, DMSO control AUC in same experiment: 14404): 24200
- area under confluence curve ([3]; test compound dose 100 nM, dosing schedule: upfront, osimertinib-only DTP control AUC in same experiment: 33120, DMSO control AUC in same experiment: 14404): 34700
- area under confluence curve ([4]; test compound dose 100 nM, dosing schedule: sequential, osimertinib-only DTP control AUC in same experiment: 22314, DMSO control AUC in same experiment: 19215): 22300
- area under confluence curve ([4]; test compound dose 100 nM, dosing schedule: upfront, osimertinib-only DTP control AUC in same experiment: 29846, DMSO control AUC in same experiment: 19215): 22200
- area under confluence curve ([5]; test compound dose 100 nM, dosing schedule: sequential, osimertinib-only DTP control AUC in same experiment: 12791, DMSO control AUC in same experiment: 18415): 11000
- area under confluence curve ([5]; test compound dose 100 nM, dosing schedule: upfront, osimertinib-only DTP control AUC in same experiment: 17269, DMSO control AUC in same experiment: 18415): 9040
- area under confluence curve ([6]; test compound dose 100 nM, dosing schedule: sequential, osimertinib-only DTP control AUC in same experiment: 15330, DMSO control AUC in same experiment: 21320): 12600
- area under confluence curve ([6]; test compound dose 100 nM, dosing schedule: upfront, osimertinib-only DTP control AUC in same experiment: 20798, DMSO control AUC in same experiment: 21320): 23300
- area under confluence curve ([7]; test compound dose 100 nM, dosing schedule: sequential, osimertinib-only DTP control AUC in same experiment: 8624, DMSO control AUC in same experiment: 11834): 533
- area under confluence curve ([7]; test compound dose 100 nM, dosing schedule: upfront, osimertinib-only DTP control AUC in same experiment: 10856, DMSO control AUC in same experiment: 11834): 1400
